In PubChem BioAssay (NCI) one finds growth data, which are given here for 24 compounds.

The structures appear in SMILES notation. The panel holds about 83,000 compounds, 20% with a hit somewhere; the sample as a whole holds those more often.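 In brief: 96-well plates, 48 h treatment, single concentration, percent growth endpoint.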 Values without a mark were called inactive. Activity calls are given as the source filed them. Rule for the calls: active = growth percent below 10; inactive = the rest.

Holding throughout (experiment): NCI-60 one-dose screen, 48 h (100 = growth as untreated, 0 = no growth, -100 = all killed)
Holding throughout (conditions): 10 µM unless noted

Experiment [1] has as its system SR leukemia.
Experiment [2] deals with RPMI-8226 leukemia.
Experiment [3] has as its system OVCAR-8 ovarian.
Experiment [4] relates to OVCAR-5 ovarian.
Experiment [5] concerns OVCAR-4 ovarian.
The test system of experiment [6] is SK-OV-3 ovarian.
For experiment [7], the system named is IGROV1 ovarian.
The subject of experiment [8] is OVCAR-3 ovarian.
The subject of experiment [9] is HS 578T breast.
In experiment [10] the test system is NCI/ADR-RES ovarian.

For the compound `COc1cc(/C=C/C(=O)c2ccc(NC(=O)CSc3nnc(-c4cc(-c5ccccc5)nc5ccccc45)n3-c3ccccc3)cc2)cc(OC)c1OC`, the growth was 58% in experiment [1]; 72.3% in experiment [2]; 86.9% in [3]; 93.6% in experiment [4]; 103% in [5]; 101% in experiment [6]. Moreover, the growth in experiment [7] is 110%; in [8], 98.5%; in [9], 90.4%; in [10] it was 86.7%.

Turning to `Cn1cc2c(=O)nc3c(-c4nc5ccccc5[nH]4)n[nH]n3c2n1`, the growth in experiment [1] is 32.2%; in experiment [2], 50.6%; in experiment [3], 70.9%; in experiment [4], 126%; in experiment [5] it was 90.6%; in experiment [6], 85.2%. Moreover, the growth in [7] is 91.8%; in experiment [8], 73.4%; in [9] it was 93.5%; in experiment [10], 95.1%.

On to `CN1Cn2c(ccc2C(F)(F)F)C(=O)CS1(=O)=O`, for which the growth in experiment [1] is 109%; in experiment [2], 109%; in experiment [3], 108%; in experiment [4] it was 96%; in [5], 97.4%; in [6], 106%. For the same compound, the growth in experiment [7] was 104%; in [8], 112%; in experiment [9], 106%; in experiment [10], 103%.

As to `Cc1nn(-c2nc(-c3cc4ccccc4oc3=O)cs2)c(C)c1N=Nc1ccccc1`, the growth in experiment [1] was 90.4%; in experiment [2], 101%; in experiment [3], 106%; in experiment [4], 106%; in experiment [5], 102%; in experiment [6] it was 110%. The growth in experiment [7] is 105%; in experiment [8], 101%; in experiment [9], 108%; in experiment [10], 104%.

Turning to `O=C1c2cccc3cccc(c23)C(=O)N1N1C(=O)c2cccc3c(N4CCNCC4)ccc(c23)C1=O`, the growth is -6.4% (active) in experiment [1]; 68.8% in experiment [2]; 82.6% in experiment [3]; 121% in experiment [4]; 116% in [5]; 104% in experiment [6]. For the same compound, the growth in [7] is 91.2%; in experiment [8], 101%; in experiment [9], 85.9%; in experiment [10], 82.6%.

As for `Cn1cc(-c2nonc2-c2cn(C)c3ccc(Br)cc23)c2ccccc21`, the growth was 11.1% in experiment [1]; 29.6% in experiment [2]; 36.8% in experiment [3]; 58.1% in experiment [4]; 55.5% in experiment [5]; 37.9% in [6]. In addition, the growth was 45.6% in [7], 3.66% (active) in experiment [8], -1.89% (active) in [9] and 21% in experiment [10].

Turning to `CCN(CC)CC(=O)Nc1ccc2ncnc(Nc3ccc(Oc4cccc(F)c4)c(Cl)c3)c2c1`, the growth in [1] was 2.54% (active); in experiment [2] it was 27.6%; in experiment [3], 76.1%; in [4], 80.8%; in experiment [5], 52.6%; in experiment [6], 22.4%. Besides, the growth in experiment [7] is 18%; in [8] it was 52.7%; in experiment [9], 79.5%; in experiment [10] it was 69.6%.

`COc1cc(NS(=O)(=O)C(C)C)cc(-c2cc(-c3ccc(N4CCNCC4)cc3)cnc2N)c1`: the growth in [1] is 54.1%; in [2] it was 80%; in [3], 96.6%; in experiment [4] it was 73.2%; in experiment [5], 95.9%; in experiment [6], 96.9%. The growth was 36.9% in [7], 90.8% in experiment [8], 65.4% in experiment [9] and 111% in experiment [10].

Take `CC/C(=C(/c1ccc(O)cc1)c1ccc(OCCN2CCCCCC2)cc1)c1ccc(Cl)cc1`: the growth in experiment [1] was -24% (active); in experiment [2], -41.6% (active); in experiment [3], 83.6%; in experiment [4], 75%; in experiment [5] it was 87.4%; in experiment [6], 96.4%. The growth was 77.3% in [7], 61% in experiment [8], 85.3% in [9] and 84.5% in experiment [10].

In the case of `COc1ccc(NC(=O)Nc2ccccc2CNc2nc(Nc3ccc(OCCN4CCCC4)cc3)ncc2Cl)cc1`, the growth was 11.6% in experiment [1]; -18.5% (active) in experiment [2]; -18.2% (active) in [3]; 21.1% in experiment [4]; -74.3% (active) in [5]; 58.5% in experiment [6]. Also, the growth was 24.3% in experiment [7], -83.8% (active) in [8], -67.7% (active) in experiment [9] and 6.48% (active) in experiment [10].

As for `c1ccc(Cc2cccc[n+]2C(c2ccccc2)c2ccccc2)cc1`, the growth in experiment [1] was 32.4%; in experiment [2] it was 12.3%; in experiment [3], 57.2%; in experiment [4], 71.5%; in experiment [5], 28.2%; in experiment [6], 52.1%. The growth in experiment [7] is 62.3%; in experiment [8], 44.6%; in experiment [9], 90.6%; in experiment [10] it was 104%.

On to `COC(=O)[C@H]1Cc2c([nH]c3ccccc23)[C@@H](c2cccs2)N1`, for which the growth is 108% in experiment [1]; 103% in experiment [2]; 104% in [3]; 102% in experiment [4]; 102% in experiment [5]; 102% in experiment [6]. The growth in experiment [7] was 101%; in [8], 111%; in experiment [9], 103%; in experiment [10], 106%.

As for `N=C(N)SCc1c2ccccc2c(CSC(=N)N)c2ccccc12`, the growth in experiment [1] was -11.1% (active); in experiment [2] it was 46%; in [3], 60.7%; in experiment [4], 102%; in experiment [5], 80.6%; in [6], 81.4%. Also, the growth in experiment [7] was 80.6%; in experiment [8], 93.5%; in [9] it was 85.5%; in [10] it was 103%.

Turning to `O=C(Nc1ccc(F)cc1)c1cc2cc(Nc3nc(-c4ccccc4)nc4ccccc34)ccc2oc1=O`, the growth in experiment [1] is 86.6%; in [2], 97.9%; in experiment [3], 100%; in experiment [4], 106%; in experiment [5], 111%; in experiment [6], 98.2%. For the same compound, the growth is 101% in experiment [7], 105% in experiment [8], 103% in experiment [9] and 95.5% in [10].

Take `FC(F)(F)Sc1ccc(/C=C/c2cc(/C=C/c3ccc(SC(F)(F)F)cc3)n(-c3ccccc3)n2)cc1`: the growth in experiment [1] was 91.4%; in [2] it was 93.9%; in experiment [3] it was 95.1%; in experiment [4], 110%; in experiment [5], 92.3%; in [6], 88.1%. Further, the growth is 99.9% in [7], 95.5% in experiment [8], 98.8% in experiment [9] and 98.5% in experiment [10].

On to `CN1CCN(c2ccc(/C=C/C(=O)c3ccc(O)cc3)cc2)CC1`, for which the growth in experiment [1] is 101%; in experiment [2], 102%; in experiment [3], 95.9%; in experiment [4], 98.1%; in experiment [5] it was 89.5%; in experiment [6] it was 105%. Further, the growth in experiment [7] is 105%; in experiment [8], 106%; in experiment [9], 95.7%; in [10], 99.9%.

Turning to `CCOC(=O)n1cc(-c2nonc2-c2cn(C)c3ccc(OC)cc23)c2cc(F)ccc21`, the growth in experiment [1] is 79%; in experiment [2], 74.5%; in [3], 75.7%; in experiment [4], 62%; in experiment [5] it was 75%; in [6] it was 81%. Also, the growth in experiment [7] was 73.2%; in [8], 87.4%; in [9], 70.2%; in experiment [10], 82.2%.

Regarding `C[C@@H]1O[C@@H](O[C@H]2[C@@H](OC(=O)[C@]34CCC(C)(C)C[C@H]3C3=CC[C@@H]5[C@@]6(C)C[C@H](O)[C@H](O[C@@H]7O[C@H](CO)[C@@H](O)[C@H](O)[C@H]7O)[C@@](C)(CO)[C@@H]6CC[C@@]5(C)[C@]3(C)C[C@H]4O)OC[C@@H](O)[C@@H]2O)[C@H](O)[C@H](O[C@@H]2OC[C@@H](O)[C@H](O[C@@H]3OC[C@](O)(CO)[C@H]3O[C@@H]3OC[C@@H](O)[C@H](O)[C@H]3O)[C@H]2O)[C@H]1O[C@@H]1OC[C@](O)(CO)[C@H]1O`, the growth in experiment [1] is 67.5%; in [2], 64%; in experiment [3], 98.8%; in experiment [4] it was 78.1%; in experiment [5], 42.5%; in experiment [6], 93.9%. The growth in experiment [7] was 86.4%; in experiment [8] it was 89.6%; in experiment [9], 97.9%; in experiment [10], 80.5%.

Take `O=[N+]([O-])c1cc(C(F)(F)F)ccc1Sc1ccc(C(F)(F)F)cc1[N+](=O)[O-]`: the growth was 7.21% (active) in experiment [1]; 34.2% in [2]; 85.7% in experiment [3]; 132% in experiment [4]; 44.6% in [5]; 56% in experiment [6]. Also, the growth in experiment [7] was 77.7%; in experiment [8] it was 92.3%; in experiment [9] it was 66.3%; in [10] it was 82.5%.

Turning to `CCNC(=O)Oc1ccc(/C(=C(/C)Cc2ccc(OC)cc2)c2ccc(OCCN(CC)CC)cc2)cc1`, the growth in experiment [1] was -55.3% (active); in experiment [2], -14.8% (active); in experiment [3] it was 74.8%; in experiment [4], 89.9%; in [5], 69.4%; in experiment [6], 88.6%. The growth in experiment [7] is 74.7%; in [8], 50.7%; in experiment [9] it was 45.9%; in [10], 78.1%.

For the compound `COc1ccc(-c2csc(NC(=O)CN3CCN(CCO)CC3)n2)cc1NS(=O)(=O)c1cccc2c(N(C)C)cccc12`, the growth in experiment [1] was -6.12% (active); in experiment [2], 36%; in [3] it was 84.1%; in experiment [4] it was 97%; in experiment [5] it was 68.2%; in [6], 90.7%. Moreover, the growth was 77.3% in experiment [7], 79.5% in [8], 65.7% in [9] and 93.3% in experiment [10].

With `Cc1ccc(-c2nc3nc(-c4ccc(Br)cc4)nc(N4CCCNCC4)c3o2)cc1`, the growth in experiment [1] was -32.2% (active); in experiment [2], -36.9% (active); in [3] it was -45.6% (active); in experiment [4], -44.4% (active); in experiment [5] it was -94.2% (active); in experiment [6], 110%. The growth in experiment [7] is -75.6% (active); in [8], -95.1% (active); in experiment [9], -30.3% (active); in [10], -64.8% (active).

Take `C#CCOCC1CN(C)C(=O)O1` (stereo not given): the growth in experiment [1] was 69.7%; in experiment [2] it was 110%; in experiment [3] it was 94.1%; in [4] it was 126%; in experiment [5], 116%; in [6] it was 133%. The growth in experiment [7] was 108%; in [8], 109%; in experiment [9] it was 109%; in experiment [10], 109%.

As to `COc1ccc(S(=O)(=O)Nc2cc(Sc3cccc4cccnc34)c(O)c3ccccc23)cc1`, the growth in experiment [1] is 8.57% (active); in experiment [2] it was 5.31% (active); in experiment [3], 9.48% (active); in [4], 42.3%; in experiment [5] it was -99.4% (active); in experiment [6], 50.7%. The growth in experiment [7] is 5.99% (active); in experiment [8], -81.8% (active); in experiment [9], 47.2%; in [10], 11.1%.
